# High-throughput results (PubChem BioAssay)
# Sampled rows, rich in hits. Any-hit rate of the full collection: about 1.5%.
# Bcl-xL primary – blocks human Bcl-xL binding to Bim BH3 peptide | Q07817 | GST-Bcl-xL / FITC-Bim BH3 peptide fluorescence polarization | inhibition, % at 10.9 µM | hit rate 0.7% among 320,000 | AID 2129;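 active means inhibition above the mean of all tested compounds plus 3 SD, cutoff set per campaign, cut at about 30% in these data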;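 further: 0% = DMSO wells and 100% = unlabeled Bim-BH3 peptide competitor; inhibitors lower millipolarization by displacing the labeled peptide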
# Target sequence (Q07817 whole entry, looked up): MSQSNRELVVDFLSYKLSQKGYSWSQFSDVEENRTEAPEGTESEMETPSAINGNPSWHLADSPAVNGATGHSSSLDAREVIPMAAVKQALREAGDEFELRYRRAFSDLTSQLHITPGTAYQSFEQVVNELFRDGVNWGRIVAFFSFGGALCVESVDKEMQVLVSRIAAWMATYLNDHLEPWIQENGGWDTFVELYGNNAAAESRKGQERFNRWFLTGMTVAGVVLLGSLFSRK
# IDE cell inh – inhibitors of human insulin-degrading enzyme in cells. HEK cells, FAbetaB cleavage, fluorescence polarization. inhibition, % at 5.59 µM. hit rate 0.41% among 320,000. AID 434962;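 active means percent inhibition above the average of all tested compounds plus 3 SD, set per screening campaign, cut at about 16% in these data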;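 further: IDE supplied by intact live HEK cells; FP after avidin binding of uncleaved biotin substrate so inhibition keeps polarization high; 0% = DMSO wells and 100% = 60 µM reference IDE inhibitor Ii1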
# GLD-1 TGE inh – GLD-1-TGE RNA interaction inhibition (C. elegans); hit rate 0.44% among 320,000; purified GLD-1 + fluorescein TGE RNA, fluorescence polarization; inhibition, % at 5.96 µM; AID 2280; Q17339;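 active means percent inhibition above a per-plate cutoff, the plate mean of test compounds plus 3 SD, cut at about 30% in these data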;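 further: 0% = DMSO wells with GLD-1 and probe and 100% = wells lacking GLD-1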
# MEX-5 binding – C. elegans MEX-5 TCR-2 RNA binding activity; Q9XUB2; MEX-5/FITC-TCR2 RNA binding, fluorescence polarization; hits give low values; activity score (negative = inhibition of binding), % at 10 µM; hit rate 0.38% among 300,000; AID 1832;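 active means inhibition past about -25% in most replicates, and total fluorescence under double the plate's negative control median, limit read from the data; inconclusive means replicates evenly split on the limit, or fluorescence at least double controls; inactive means too little inhibition in most replicates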;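 further: 0% = DMSO and -100% = 5 µM competing unlabeled TCR2 RNA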
# IDE act – IDE (human) activation, cell-based. P14735. HEK cells, FAbeta-B cleavage, fluorescence polarization; 0% vehicle, 100% cell-free pure enzyme wells. activation, % at 5.96 µM. hit rate 0.073% among 340,000. AID 493087;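 active means activation above the mean of all tested compounds plus 3 SD, set per screening campaign, cut at about 17% in these data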
# MCL1-BIM inh – inhibitors of human MCL1 binding to BIM-BH3 peptide. Q07820. inhibition, % at 10.9 µM. AID 2057. GST-MCL1 / FITC-Bim-BH3 fluorescence polarization. hit rate 0.68% among 320,000;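 active means inhibition above the mean inhibition of all tested compounds plus 3 SD, set per campaign, cut at about 40% in these data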;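 further: 0% = DMSO wells and 100% = unlabeled Bim-BH3 peptide control; higher means more loss of mP so more displacement of Bim peptide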
# IDE cell inh cf – cellular human IDE inhibition, confirmation. shares compounds with IDE cell inh. HEK cells, FAbetaB cleavage, fluorescence polarization. inhibition, % at 5.59 µM. hit rate 51% among 1,200. AID 435028;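 active means mean inhibition across triplicate wells above the cutoff set by the earlier primary insulin-degrading enzyme screen, cut at about 16% in these data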;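 further: 0% = DMSO wells and 100% = 60 µM reference IDE inhibitor Ii1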
# HEK293 tox – kills HEK cells in IDE inhibitor counter-screen | shares compounds with IDE cell inh | HEK293 cytotoxicity, ATP luminescence | inhibition, % at 5.59 µM | hit rate 28% among 1,200 | AID 449730; in the data active means inhibition above about 22%;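 further: 0% = vehicle wells and 100% = reference cytotoxic drug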
# FP fluor counter – fluorescence interference counter-screen for IDE inhibitors | shares compounds with IDE cell inh | FP counterscreen for fluorescent artifacts, IDE probe project | IC50, µM | 30 tested, under 10 active | AID 588718; call rule not given here
# Active calls of the source: *; ? = inconclusive; . = no result shown.
SMILES,Bcl-xL primary,IDE cell inh,GLD-1 TGE inh,MEX-5 binding,IDE act,MCL1-BIM inh,IDE cell inh cf,HEK293 tox,others
COc1ccc(S(=O)(=O)N2CCCCC2)cc1NC(=O)CCNC(=O)c1ccc(Cl)cc1,.,11.0,-2.8,.,5.1,.,.,.,
C=CCn1c(C)c(/C=C/c2cc[n+](C)cc2)c2ccccc21,-74.5,87.0*,74.2*,?,-48.3,-130.3,97.3*,78.1*,
O=C(COC(=O)C1CCN(c2ccc(C(F)(F)F)cn2)CC1)c1ccccc1,-1.3,0.9,-12.8,-2.3,1.8,-2.7,.,.,
CCOc1cc(N(CC)CC)ccc1/C=C(/C#N)c1nc2ccccc2[nH]1,-72.8,107.7*,-123.1,-0.5,-115.2,-139.5,143.6*,28.9*,
CC1CCN(c2ccc3c(c2)S(=O)(=O)c2cccc(C(=O)NC4CC4)c2C3=O)CC1,.,18.2*,-14.7,.,-7.1,.,18.9*,16.3,
COc1ccc(S(=O)(=O)N2CCC(C(=O)Nc3ccccc3N3CCCCC3)CC2)cc1OC,-3.3,-5.0,-6.5,0.7,-2.6,-10.3,.,.,
CCCOc1ccc(-c2c(C(=O)N/N=C(\C)COc3ccccc3)nnn2-c2nonc2N)cc1,-1.1,19.6*,6.7,-2.5,-1.4,3.7,5.5,2.6,
Cc1ccc(-c2c(C(=O)N/N=C/c3cccc(Cl)c3)nnn2-c2nonc2N)cc1,7.2,53.0*,4.1,0.3,-42.0,9.9,44.6*,9.7,
Cc1cccc(NC(=O)C2CCCN(S(=O)(=O)c3ccc4[nH]c(=O)ccc4c3)C2)n1 (stereo not given),1.4,6.4,7.5,-2.5,-2.2,4.1,.,.,
N#Cc1cc(C(=O)c2cc(F)ccc2O)cn(-c2nccs2)c1=O,38.2*,33.1*,10.8,?,-42.5,-0.8,66.6*,13.4,
O=C(Nn1c(O)c(C=C2N=c3ccccc3=N2)sc1=S)c1ccccc1,1.8,20.1*,5.9,-1.4,-15.3,4.7,14.6,6.2,
CCOC(=O)[C@@H]1[C@H]2COc3cc(OC)ccc3[C@H]2N2C(=O)N(c3cccc(F)c3)C(=O)[C@]12C,.,-0.6,5.7,.,4.0,.,.,.,
CC(=O)c1cccc(NC(=O)CCc2nc3sc4c(c3c(=O)[nH]2)CCCC4)c1,-0.9,-7.4,-16.3,-0.5,-1.5,-4.1,.,.,
COc1ccc(Br)cc1S(=O)(=O)n1nc(C)cc1C,3.6,-2.8,-1.3,0.4,3.7,0.5,.,.,
CC(Sc1nnc(-c2cccnc2)n1-c1ccccc1F)C(=O)N1CCCc2ccccc21 (stereo not given),0.5,21.7*,0.5,0.5,.,0.7,16.2*,8.0,FP fluor counter=>54.7
